One may read the inhibition as the relative decrease from the control value, in per cent.

The target in assay [1] is Serine/threonine-protein kinase MARK2 (Homo sapiens) (UniProt Q7KZI7). The following applies: at 1 µM.
Assay [2] has as its target PAS domain-containing serine/threonine-protein kinase (Homo sapiens) (UniProt Q96RG2). The following applies: at 0.1 µM.
For assay [3] the target is unchanged. As to conditions: at 1 µM.
For assay [4], the target named is Phosphorylase b kinase gamma catalytic chain, skeletal muscle/heart isoform (Homo sapiens) (UniProt Q16816). The following applies: at 0.1 µM.
Assay [5] has the same target. As to conditions: at 1 µM.
In assay [6] the target is T1, Phosphorylase b kinase gamma catalytic chain, liver/testis isoform (Homo sapiens) (UniProt P15735).
T1 sequence (whole entry): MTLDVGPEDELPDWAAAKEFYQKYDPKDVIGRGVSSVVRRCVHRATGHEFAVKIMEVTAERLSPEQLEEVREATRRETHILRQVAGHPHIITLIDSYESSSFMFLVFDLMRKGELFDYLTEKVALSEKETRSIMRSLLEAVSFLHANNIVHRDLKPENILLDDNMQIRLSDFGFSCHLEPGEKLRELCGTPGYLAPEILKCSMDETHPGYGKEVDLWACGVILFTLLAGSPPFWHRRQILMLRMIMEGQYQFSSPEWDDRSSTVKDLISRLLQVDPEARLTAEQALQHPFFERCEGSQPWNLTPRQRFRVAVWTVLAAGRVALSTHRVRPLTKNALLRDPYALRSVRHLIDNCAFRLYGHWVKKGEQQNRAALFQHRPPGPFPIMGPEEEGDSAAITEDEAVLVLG
The following applies: at 0.1 µM.

In assay [7] the target is T1, Phosphorylase b kinase gamma catalytic chain, liver/testis isoform (Homo sapiens). As to conditions: at 1 µM.
For assay [8], the target named is Serine/threonine-protein kinase pim-1 (Homo sapiens) (UniProt P11309). As to conditions: at 0.1 µM.
For assay [9] the target is unchanged. The following applies: at 1 µM.
Assay [10] addresses Serine/threonine-protein kinase pim-2 (Homo sapiens) (UniProt Q9P1W9). The following applies: at 0.1 µM.

Chain of Serine/threonine-protein kinase pim-2 (Homo sapiens) (Q9P1W9 whole entry, looked up): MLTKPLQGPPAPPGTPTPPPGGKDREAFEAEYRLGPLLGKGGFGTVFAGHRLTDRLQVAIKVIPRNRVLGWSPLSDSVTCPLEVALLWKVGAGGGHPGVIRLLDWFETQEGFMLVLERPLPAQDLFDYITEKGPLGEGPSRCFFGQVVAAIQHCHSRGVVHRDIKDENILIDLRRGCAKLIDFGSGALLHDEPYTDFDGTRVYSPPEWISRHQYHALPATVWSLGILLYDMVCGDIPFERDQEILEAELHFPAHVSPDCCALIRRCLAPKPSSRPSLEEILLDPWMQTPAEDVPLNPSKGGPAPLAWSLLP
Chain of PAS domain-containing serine/threonine-protein kinase (Homo sapiens) (Q96RG2 whole entry, the tested form may be a part): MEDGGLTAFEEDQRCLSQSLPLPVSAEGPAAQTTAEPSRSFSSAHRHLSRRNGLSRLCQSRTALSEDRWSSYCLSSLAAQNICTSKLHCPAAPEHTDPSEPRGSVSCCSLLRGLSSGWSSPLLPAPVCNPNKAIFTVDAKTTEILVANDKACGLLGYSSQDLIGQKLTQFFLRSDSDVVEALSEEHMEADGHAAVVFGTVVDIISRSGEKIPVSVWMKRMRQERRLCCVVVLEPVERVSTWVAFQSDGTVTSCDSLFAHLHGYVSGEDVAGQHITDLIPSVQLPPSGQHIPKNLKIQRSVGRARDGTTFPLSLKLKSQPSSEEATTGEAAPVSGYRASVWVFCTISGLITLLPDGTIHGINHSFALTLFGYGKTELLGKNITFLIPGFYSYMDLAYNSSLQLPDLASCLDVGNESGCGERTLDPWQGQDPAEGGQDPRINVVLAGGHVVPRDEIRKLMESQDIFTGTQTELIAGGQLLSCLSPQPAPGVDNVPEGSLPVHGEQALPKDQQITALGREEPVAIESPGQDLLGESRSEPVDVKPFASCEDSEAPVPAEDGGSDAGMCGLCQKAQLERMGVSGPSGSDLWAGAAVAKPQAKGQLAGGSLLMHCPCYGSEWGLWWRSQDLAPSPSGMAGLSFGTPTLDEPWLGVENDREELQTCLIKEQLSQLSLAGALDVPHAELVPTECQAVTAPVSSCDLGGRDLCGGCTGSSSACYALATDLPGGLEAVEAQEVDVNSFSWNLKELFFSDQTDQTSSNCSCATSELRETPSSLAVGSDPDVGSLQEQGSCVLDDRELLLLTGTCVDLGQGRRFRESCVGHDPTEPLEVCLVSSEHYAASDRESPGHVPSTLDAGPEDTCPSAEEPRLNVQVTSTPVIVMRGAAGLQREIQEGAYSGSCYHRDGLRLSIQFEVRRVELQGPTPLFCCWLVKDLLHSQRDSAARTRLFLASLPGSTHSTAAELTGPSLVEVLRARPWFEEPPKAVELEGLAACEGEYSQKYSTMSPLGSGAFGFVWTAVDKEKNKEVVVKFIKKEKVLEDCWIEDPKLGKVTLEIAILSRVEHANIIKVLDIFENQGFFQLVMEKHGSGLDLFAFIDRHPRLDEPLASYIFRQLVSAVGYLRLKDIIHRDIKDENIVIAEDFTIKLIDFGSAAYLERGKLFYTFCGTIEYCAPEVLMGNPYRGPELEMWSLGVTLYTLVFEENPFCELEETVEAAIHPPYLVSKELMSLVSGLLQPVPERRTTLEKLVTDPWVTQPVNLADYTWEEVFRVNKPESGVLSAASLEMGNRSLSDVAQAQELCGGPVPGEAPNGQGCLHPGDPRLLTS
Chain of Serine/threonine-protein kinase pim-1 (Homo sapiens) (P11309 whole entry, looked up): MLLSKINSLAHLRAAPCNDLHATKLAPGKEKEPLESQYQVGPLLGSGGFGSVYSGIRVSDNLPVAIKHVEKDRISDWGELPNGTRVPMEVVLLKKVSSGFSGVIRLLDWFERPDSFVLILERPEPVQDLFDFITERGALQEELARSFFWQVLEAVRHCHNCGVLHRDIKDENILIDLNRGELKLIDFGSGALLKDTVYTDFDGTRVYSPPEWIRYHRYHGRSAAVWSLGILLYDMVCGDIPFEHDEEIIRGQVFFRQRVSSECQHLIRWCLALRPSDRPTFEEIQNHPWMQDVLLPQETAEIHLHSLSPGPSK
Chain of Serine/threonine-protein kinase MARK2 (Homo sapiens) (Q7KZI7 whole entry, the tested form may be a part): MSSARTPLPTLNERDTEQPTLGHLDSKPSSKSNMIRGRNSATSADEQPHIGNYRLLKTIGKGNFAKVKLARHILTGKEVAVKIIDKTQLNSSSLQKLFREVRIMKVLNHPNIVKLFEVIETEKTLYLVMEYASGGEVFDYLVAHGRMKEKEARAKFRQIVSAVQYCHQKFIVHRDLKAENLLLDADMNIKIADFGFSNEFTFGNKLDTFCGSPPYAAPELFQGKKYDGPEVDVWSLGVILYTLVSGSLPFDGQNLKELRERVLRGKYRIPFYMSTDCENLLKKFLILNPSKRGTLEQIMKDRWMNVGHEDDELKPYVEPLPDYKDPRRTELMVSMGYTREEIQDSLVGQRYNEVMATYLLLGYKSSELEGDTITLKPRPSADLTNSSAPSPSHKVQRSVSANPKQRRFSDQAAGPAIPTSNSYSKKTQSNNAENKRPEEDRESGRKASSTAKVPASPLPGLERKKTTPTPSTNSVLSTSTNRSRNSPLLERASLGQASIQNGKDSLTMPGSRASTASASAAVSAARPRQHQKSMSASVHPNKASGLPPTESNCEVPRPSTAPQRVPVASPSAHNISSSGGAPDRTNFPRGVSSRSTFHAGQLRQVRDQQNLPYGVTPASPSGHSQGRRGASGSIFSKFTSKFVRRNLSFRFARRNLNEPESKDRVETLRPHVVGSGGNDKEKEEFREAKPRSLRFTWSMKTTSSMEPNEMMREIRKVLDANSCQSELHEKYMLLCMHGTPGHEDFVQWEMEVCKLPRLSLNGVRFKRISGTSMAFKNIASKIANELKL
Chain of Phosphorylase b kinase gamma catalytic chain, skeletal muscle/heart isoform (Homo sapiens) (Q16816 whole entry, looked up, canonical isoform): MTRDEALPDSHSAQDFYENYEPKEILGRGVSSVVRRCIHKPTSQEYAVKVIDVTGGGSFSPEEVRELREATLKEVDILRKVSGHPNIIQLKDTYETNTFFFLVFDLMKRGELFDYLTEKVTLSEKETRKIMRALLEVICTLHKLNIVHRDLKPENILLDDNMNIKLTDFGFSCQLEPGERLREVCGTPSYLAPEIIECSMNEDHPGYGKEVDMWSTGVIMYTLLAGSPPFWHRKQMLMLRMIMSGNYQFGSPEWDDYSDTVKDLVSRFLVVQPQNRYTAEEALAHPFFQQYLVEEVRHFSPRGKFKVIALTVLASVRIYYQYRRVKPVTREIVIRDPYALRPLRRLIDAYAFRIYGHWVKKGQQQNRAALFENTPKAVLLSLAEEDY

As for `COc1cc(Nc2ncc3c(C)nc(-c4cccc(C(F)(F)F)c4)n3n2)cc(OC)c1OC`, the inhibition is 3.54% in assay [1]; -0.04% in assay [2]; 0.78% in assay [3]; 5.08% in [4]; 11.8% in assay [5]; 4.94% in [6]. Besides, the inhibition in assay [7] came to 6.94%; in assay [8], 0.28%; in [9], 2%; in assay [10] it was 0.34%.
On to `O=C(Nc1n[nH]c2cc(-c3cc(F)ccc3F)ccc12)C1CC1`, for which the inhibition was -0.47% in assay [1]; -1.13% in assay [2]; -2.73% in [3]; 4.9% in assay [4]; 5.59% in assay [5]; 3.06% in assay [6]. Besides, the inhibition is 1.94% in assay [7], -0.51% in assay [8], 1.3% in [9] and 0.05% in assay [10].
In the case of `COc1cccc(-n2cnc3c(N/N=C/c4ccncc4)ncnc32)c1`, the inhibition was 4.05% in [1]; 1.87% in assay [2]; 4.15% in assay [3]; -0.02% in [4]; 2.55% in assay [5]; 1.83% in assay [6]. The inhibition in [7] was 6.48%; in [8], -0.24%; in assay [9], -0.03%; in [10] it was -3.51%.
In the case of `NC(=O)c1ccc(Oc2nccc(-c3c(-c4ccc(F)cc4)ncn3C3CCNCC3)n2)cc1`, the inhibition in [1] is 4.02%; in assay [2], -1.25%; in [3], -0.29%; in [4], 3.06%; in assay [5], 5.58%; in assay [6], 5.89%. Further, the inhibition was 5.72% in [7], 0.9% in [8], 1.7% in [9] and -0.5% in [10].
In the case of `O=C1NC(=O)C(c2cccc(Cl)c2)=C1Nc1ccc(Cl)c(C(=O)O)c1`, the inhibition in assay [1] was found to be 0.4%; in [2], 0.25%; in [3], 1.42%; in assay [4], 3.55%; in [5], 5.32%; in assay [6], 4.58%. The inhibition is 5.29% in [7], -0.66% in assay [8], -0.28% in assay [9] and -0.18% in [10].
As for `COc1cc(N2CCN(C(C)C)CC2)ccc1Nc1nc(Nc2ccc(F)cc2C(=O)NC[C@@H](O)CO)c2cc[nH]c2n1`, the inhibition in assay [1] was 1.35%; in assay [2], -0.25%; in [3] it was 0.96%; in [4], 21%; in assay [5] it was 62%; in assay [6], 6.76%. Besides, the inhibition in assay [7] was 21.1%; in assay [8], -0.41%; in [9], 1.79%; in assay [10], -3.35%.
For `CCS(=O)(=O)c1ccc(OC)c(Nc2ncc(-c3ccccc3Cl)o2)c1`, the inhibition in assay [1] was -0.17%; in assay [2] it was 1.42%; in assay [3], 0.93%; in assay [4], 1.33%; in [5], 1.36%; in assay [6], 1.67%. The inhibition in assay [7] is 0.7%; in assay [8], -0.02%; in assay [9], 1.67%; in assay [10] it was -0.56%.
With `CN(c1ccc(NC(=O)Nc2c(Cl)cccc2Cl)cc1)c1ccnc(Nc2cccc(CS(C)(=O)=O)c2)n1`, the inhibition is 2.99% in assay [1]; 0.68% in [2]; 2.77% in assay [3]; 2.51% in assay [4]; 8.06% in [5]; 2.8% in assay [6]. Besides, the inhibition in [7] is 6.5%; in [8] it was -0.26%; in assay [9], 0.34%; in assay [10], 0.03%.
With `N#Cc1ccc(Oc2nccc(-c3c(-c4ccc(F)cc4)ncn3C3CCNCC3)n2)cc1`, the inhibition is -1.45% in [1]; -0.29% in assay [2]; -0.33% in assay [3]; 5.34% in assay [4]; 6.84% in [5]; 4.1% in assay [6]. The inhibition in [7] is 4.74%; in assay [8], 1.27%; in assay [9], 2.26%; in assay [10] it was -0.01%.
With `O=C(NCC1CC1)c1ccc(-c2cccc(C(=O)NC3CC3)c2)cc1`, the inhibition in assay [1] is 1.08%; in assay [2], 0.62%; in [3], -1.02%; in assay [4] it was 1.06%; in [5] it was -2.22%; in [6] it was 2.3%. The inhibition in assay [7] is -1.04%; in [8], 0.15%; in assay [9], 0.34%; in assay [10] it was 0.75%.
For the compound `C/C(Nc1ccc(S(N)(=O)=O)cc1)=C1/C(=O)Nc2ccccc21`, the inhibition is 18.6% in assay [1]; -1.08% in assay [2]; -1.37% in [3]; 5.53% in assay [4]; 29.9% in [5]; -0.73% in assay [6]. Also, the inhibition in assay [7] was determined as 19.6%; in assay [8], 0.43%; in assay [9], 2.86%; in assay [10], 0.75%.
For the compound `COc1cc(Nc2ncc(-c3ccccc3)o2)cc(OC)c1OC`, the inhibition was 15.6% in assay [1]; 0.63% in assay [2]; -0.67% in [3]; 3.23% in [4]; 20.9% in assay [5]; -2.9% in assay [6]. The inhibition in assay [7] was -2.15%; in [8], 0.68%; in [9], 2.12%; in [10], 0.06%.
As for `COc1cccc(/C=N/Nc2ncnc3c2cnn3-c2cccc(OC)c2)c1`, the inhibition in [1] is 0.57%; in assay [2] it was -0.3%; in assay [3] it was -1.16%; in assay [4], 0.94%; in [5], 2.68%; in [6], 3.6%. The inhibition in [7] was 2.4%; in [8] it was 0.63%; in [9], 1.58%; in assay [10], -0.75%.
For `CCc1ccc(Oc2nccc(-c3c(-c4ccc(F)cc4)ncn3C3CCNCC3)n2)cc1`, the inhibition in assay [1] was 4.62%; in [2], -0.7%; in assay [3], 0.69%; in [4], 1.39%; in [5], 2.98%; in [6], 5.05%. In addition, the inhibition in assay [7] was found to be 5.44%; in assay [8], 2.14%; in assay [9], 1.74%; in assay [10], 0.08%.
In the case of `Fc1ccc(-c2nc3n(c2-c2ccncc2)CCS3)cc1`, the inhibition is 1.88% in assay [1]; -0.27% in assay [2]; -1.64% in assay [3]; 5.2% in [4]; 4.39% in [5]; 4.24% in assay [6]. The inhibition in assay [7] is 2.33%; in [8], 0.77%; in [9], 2.11%; in assay [10] it was -3.25%.
As for `COc1cc(Nc2ncc3c(C)nc(-c4cccc(Oc5ccccc5)c4)n3n2)cc(OC)c1OC`, the inhibition in assay [1] was 5.64%; in assay [2], 0.54%; in assay [3] it was -0.72%; in [4], -0.01%; in assay [5] it was 5.67%; in [6], 2.66%. The inhibition in assay [7] was -0.4%; in assay [8] it was 0.91%; in assay [9] it was 1.16%; in [10] it was 0.23%.
For `NC(=O)c1cc(-c2ccc(F)cc2)cc(-c2ccncc2)c1N`, the inhibition in assay [1] was -0.63%; in assay [2], -1.01%; in [3] it was -1.24%; in [4], 5.8%; in [5], 5.92%; in [6] it was 4.55%. The inhibition in assay [7] was 5.76%; in [8], 0.02%; in assay [9], 1.09%; in assay [10], -0.12%.
On to `Fc1ccc(-c2ncn(CCCN3CCOCC3)c2-c2ccncc2)cc1`, for which the inhibition in assay [1] was 2.44%; in assay [2] it was 0.57%; in assay [3], 0.36%; in [4] it was 1.86%; in assay [5], 2.09%; in assay [6], -0.42%. Further, the inhibition in [7] is -2.63%; in assay [8], -0.06%; in assay [9] it was -0.27%; in assay [10], 0.24%.
In the case of `COc1ccc(-c2ccc3c(NC(=O)C4CC4)n[nH]c3n2)cc1`, the inhibition in assay [1] was -0.61%; in [2], 0.2%; in assay [3] it was 2.17%; in [4], 5.12%; in assay [5] it was 7.79%; in assay [6] it was 0.93%. Further, the inhibition in assay [7] is 5.44%; in assay [8], -0.29%; in assay [9], -0.78%; in [10], -0.37%.

(Values after ChEMBL document CHEMBL1961873, “Compounds: GSK PKIS; Assays: Nanosyn kinase panel” (2012).)
